Compound activity: PubChem BioAssay, National Center for Advancing Translational Sciences (NCATS)
NIH3T3 tox: Cytotoxic Profiling in NIH 3T3 Cell Line of Diverse Libraries Using Quantitative High-Throughput Screening | NIH 3T3 viability, CellTiter-Glo ATP luminescence, 48-72 h | Potency, µM (series often up to 96.7 µM), for inactives: at the highest dose activity change, negative = cytotoxicity, hits mostly inhibitors | 4.3% of 94,000 active | AID 1345082, 2018; active = well fitted curve in the direction sought with a large enough effect; inconclusive = small, poorly fitted or top-dose-only effect, or another doubt; inactive = no such curve, though single readings can be large; an effect the other way counts as inactive or inconclusive; also: % is scaled to controls: 0 for no effect and ±100 for the full control effect; nearly all actives have a fitted effect of over 55% in size
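Mouse fibroblast NIH 3T3 cells, 400 per well, received compound via pintool and were incubated for 48 or 72 hr prior to CellTiter-Glo ATP luminescence measurement.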
HEK cytotox: Cytotoxic Profiling in HEK 293 Cell Line of Diverse Libraries Using Quantitative High-Throughput Screening. HEK 293 viability, ATP luminescence (CellTiter-Glo), 48-72 h. 6.6% of 94,000 active. AID 1345083, 2018. Potency, µM (doses to about 115 µM), for the others: at the top dose activity change, negative = cytotoxicity, actives largely listed as inhibitors; active = well fitted curve in the direction sought with a large enough effect; inconclusive = small, poorly fitted or top-dose-only effect, or another doubt; inactive = no such curve, though single readings can be large; an effect the other way counts as inactive or inconclusive; also: % is scaled to controls: 0 for no effect and ±100 for the full control effect; nearly all actives have a fitted effect of over 60% in size
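Read-out: CellTiter-Glo ATP luminescence. Cells: HEK 293, 250 cells/well. Exposure: 48 or 72 hr, 37 degree Celsius.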
Luciferase inh: Firefly luciferase inhibition profiling of diverse chemical library using quantitative high-throughput screening | Luciferin 4-monooxygenase (Photinus pyralis), P08659 | purified P. pyralis luciferase, luminescence, biochemical | Potency, µM (doses to about 115 µM), actives largely listed as inhibitors | 2.5% of 76,000 active | AID 1347043, 2019; active = well fitted curve in the direction sought with a large enough effect; inconclusive = small, poorly fitted or top-dose-only effect, or another doubt; inactive = no such curve, though single readings can be large; an effect the other way counts as inactive or inconclusive; also: % is scaled to controls: 0 for no effect and ±100 for the full control effect; nearly all actives have a fitted effect of over 65% in size
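Purified P. pyralis luciferase (10nM final) in 50mM Tris acetate pH 7.5, 10mM Mg acetate, 0.01% Tween-20, 0.05% BSA with 10uM D-luciferin and 10uM ATP. Compounds titrated qHTS. Luminescence imaged on CCD.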
NPR1 antag: Natriuretic polypeptide receptor (hNpr1) antagonism - Primary qHTS | Atrial natriuretic peptide receptor 1 (Homo sapiens), P16066 | HEK293 hNpr1 GloSensor cGMP, ANP-stimulated luminescence | Potency, µM (titrated, usually from 46.3 µM), for inactives: at the top dose activity change, negative = inhibition, hits mostly inhibitors | 1.6% of 76,000 active | AID 1347048, 2019; also: % is scaled to controls: 0 for no effect and ±100 for the full control effect; nearly all actives have a fitted effect of over 60% in size
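HEK293 cells stably expressing human Npr1 and cGMP GloSensor pGS-40F, loaded 2 h with 2% GloSensor reagent, given compound 30 min at room temperature. Luminescence read before and 20 min after 0.1 nM hNppA.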
Npr1 antag conf: Natriuretic polypeptide receptor (hNpr1) antagonism - Confirmation | shares compounds with NPR1 antag | HEK293 hNpr1 cGMP GloSensor luminescence, ANP-stimulated | Potency, µM (top dose mostly 57.6 µM), without a hit: at the top dose activity change, negative = inhibition, usual class: inhibitors | 76% of 1,400 active | AID 1347044, 2019; also: nearly all actives have a fitted effect of over 70% in size
Npr2 selectivity: Natriuretic polypeptide receptor (hNpr2) antagonism - Subtype selectivity assay; 67% of 1,400 active; HEK293 hNpr2 GloSensor cGMP luminescence, CNP-stimulated; shares compounds with NPR1 antag; AID 1347046, 2019; Potency, µM (top dose mostly 57.6 µM), without a hit: top-dose activity change, negative = inhibition, actives largely listed as inhibitors; also: nearly all actives have a fitted effect of over 70% in size
FLuc counter: Natriuretic polypeptide receptor (hNpr1) antagonism - Confirmation firefly luciferase (FLuc) inhibition counterscreen | Potency, µM (series often up to 57.6 µM), without a hit: at the highest dose activity change, negative = inhibition, most hits filed as inhibitors | 0.7% of 1,400 active | shares compounds with NPR1 antag | purified FLuc enzyme, luminescence, Km substrate; active = well fitted curve in the direction sought with a large enough effect; inconclusive = small, poorly fitted or top-dose-only effect, or another doubt; inactive = no such curve, though single readings can be large; an effect the other way counts as inactive or inconclusive; also: 0% is about no effect
GloSensor cGMP: Natriuretic polypeptide receptor (hNpr1) antagonism - Counterscreen GloSensor control cell line; HEK293 GloSensor cGMP, SNP-stimulated, luminescence; Potency, µM (series often up to 57.6 µM), without a hit: at the highest dose activity change, negative = inhibition, hits mostly inhibitors; AID 1347051, 2019; 69% of 1,400 active; shares compounds with NPR1 antag; also: % is scaled to controls: 0 for no effect and ±100 for the full control effect; nearly all actives have a fitted effect of over 70% in size
The depositor's hits bear a star; i = inactive; u = inconclusive; x = no result given; [ ] = dose if it differs, or a comment. Only some compounds are listed: those with a hit (about 11% of all), similar ones and a draw of the others. Unless noted, calls follow the shape of the full dose curve. Potency is read from the fitted curve at half-maximal effect.

SMILES	NIH3T3 tox	HEK cytotox	Luciferase inh	NPR1 antag	Npr1 antag conf	Npr2 selectivity	FLuc counter	GloSensor cGMP
COc1ccc(CN2C[C@@H]3C(=O)N(Cc4ccc5c(c4)OCO5)C(=O)[C@@H]3C2)cc1OC	-34%	u	i	14µM*	17µM*	19µM*	-2%	12µM*
Cc1ccccc1-c1cc(-c2c(C)noc2C)cc2c1C(=O)N(C)C2	u	u	i	-1%[70.6 µM]	x	x	x	x
O=C(CCC1CCN(c2cc(NC3CC3)ncn2)CC1)N1CCN(c2ccccc2F)CC1	u	u	i	13µM*	24µM*	22µM*	-23%	24µM*
Cc1nc(C2CC(O)C2)cc(N2CCN(c3nc4ccccc4s3)CC2)n1 (centres undefined)	u	u	i	7.1µM*	9.7µM*	11µM*	1%	8.6µM*
CCCn1cc(C(=O)NCC2COc3cc(OC)ccc3C2)c(C)n1 (centres undefined)	u	u	i	11µM*	19µM*	22µM*	-1%	19µM*
O=C(CC1CCCCN(Cc2ccccc2)C1=O)N1CCN(c2ccc(F)cc2)CC1 (centres undefined)	-27%	u	i	11µM*	24µM*	22µM*	1%	22µM*
COc1ccc(-c2noc([C@@H]3Cc4nc[nH]c4CN3Cc3ccccc3)n2)cc1	u	u	u	-2%[70.6 µM]	x	x	x	x
O=C(CCC1CC1)N1CCC(c2cc(Cc3ccccc3)[nH]n2)CC1	u	u	i	-27%	-27%	-25%	-12%	-27%
CCN(CC)C(=O)N1CCC(Oc2ccc(-c3noc(COC)n3)cc2)C1 (centres undefined)	-21%	u	i	7.9µM*	11µM*	14µM*	-6%	12µM*
Cc1cc(C(=O)N2CCCC(c3noc(COc4ccccc4)n3)C2)nn1C (centres undefined)	u	u	i	2%	x	x	x	x
C[C@]1(O)CCN(C(=O)c2cccc(Oc3ccccc3)c2)C[C@@H]1O	-11%	4%	i	12%	x	x	x	x
O=c1c2c3c(nn2ccn1Cc1cc(F)ccc1F)CCCC3	u	u	i	-6%	x	x	x	x
O=C(c1cc(Cl)ccc1F)N1CCC(Cc2nc(-c3ccc(F)cc3)no2)CC1	u	u	i	3.2µM*	4.3µM*	5.4µM*	4%	4.3µM*
CC(C)(Oc1nn(CC2CCOCC2)c2ccccc12)C(=O)NC1CCOCC1	u	1%[172 µM]	i	0%[70.6 µM]	x	x	x	x
Cc1ccc(CCC(=O)N2CC[C@@](O)(C3CCOCC3)[C@H](C)C2)cc1	-11%	3%	i	17%	x	x	x	x
CC1Oc2ccc(NC(=O)c3ccc(F)cc3F)cc2CN(C2CCCc3ccccc32)C1=O (centres undefined)	-21%	u	i	-1%	x	x	x	x
